Experimental data as given in PubChem BioAssay (EPA / NIEHS).
Activity calls are given as the source filed them. How the source made its calls: active means hit-call score of the fitted dose curve at least 0.9, where 1 is the maximum; inactive means score below 0.9.

What was measured:
Conditions in all cases: primary human HUVEC with PBMC; actives raise or lower the signal
[1] = read-out: Monocyte Chemoattractant Protein-1 (MCP1), CCL2 (gene 6347); experiment: BSK_LPS_MCP1: BioMAP Diversity Plus: LPS Assay for Monocyte Chemoattractant Protein-1 (MCP1) Biomarker Activity (AID 2283081);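 on AC50: secreted MCP-1 protein quantified by ELISA in culture supernatant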
Procedure, shortened: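 LPS-stimulated HUVEC/PBMC co-culture; chemical, 24 h; MCP-1 by ELISA; bidirectional fit vs DMSO; cytotoxicity via SRB (0.1% stain, 10% TCA fix, 560 nm) in parallel wells.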

[2] = BSK_LPS_PGE2: BioMAP Diversity Plus: LPS Assay for Prostaglandin E2 (PGE2) Biomarker Activity (AID 2283082);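 on AC50: secreted prostaglandin E2 measured by ELISA in LPS-stimulated co-culture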
Procedure, shortened: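 HUVEC plus PBMC co-culture stimulated with LPS; secreted PGE2 quantified by ELISA 24 h after chemical dosing. Activity fitted bidirectionally against DMSO as negative control and baseline; parallel SRB total-protein staining served as cytotoxicity check.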

[3] = read-out: Macrophage colony-stimulating factor (MCSF), CSF1 (gene 1435); experiment: BSK_LPS_MCSF: BioMAP Diversity Plus: LPS Assay for Macrophage colony-stimulating factor (MCSF) Biomarker Activity (AID 2283083)
Procedure, shortened: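 Compound is added to a human vascular primary co-culture of umbilical vein endothelium and blood mononuclear cells. After 24 h, M-CSF is quantified by ELISA. Signal changes are fitted in both directions against DMSO.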

[4] = read-out: Tissue Factor, F3 (gene 2152); experiment: BSK_LPS_TissueFactor: BioMAP Diversity Plus: LPS Assay for Tissue Factor Biomarker Activity (AID 2283084)
Procedure, shortened: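 In this co-culture system of umbilical vein endothelium with PBMC, stimulated with LPS, cell-surface CD142 is detected by ELISA at 24 h. Endpoint values derive from bidirectional fitting, DMSO serving as baseline.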

[5] = read-out: Tumor necrosis factor (Homo sapiens) (UniProt P01375); experiment: BSK_LPS_TNFa: BioMAP Diversity Plus: LPS Assay for Tumour Necrosis Factor alpha (TNFa) Biomarker Activity (AID 2283085)
Procedure, shortened: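 Human umbilical vein endothelial cells co-cultured with PBMC were exposed to test chemical and TNFa measured by ELISA 24 h after dosing. Bidirectional curve fitting was done relative to DMSO as negative control and baseline.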

[6] = read-out: Vascular cell adhesion molecule 1 (VCAM1), VCAM1 (gene 7412); experiment: BSK_LPS_VCAM1: BioMAP Diversity Plus: LPS Assay for Vascular cell adhesion molecule 1 (VCAM1) Biomarker Activity (AID 2283086)
Procedure, shortened: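 Human umbilical vein endothelial cells co-cultured with peripheral blood mononuclear cells under LPS stimulation were exposed to test chemical for 24 h. VCAM-1 levels were then measured by ELISA, with bidirectional curve fitting relative to DMSO as negative control and baseline.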

[7] = read-out: CD38, CD38 (gene 952); experiment: BSK_SAg_CD38: BioMAP Diversity Plus: SAg Assay for CD38 Biomarker Activity (AID 2283087)
Procedure, shortened: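 Fluorescence ELISA of cell-surface CD38 served as the read-out, with either increase or decrease fitted against DMSO controls. Cells were a human umbilical vein endothelium plus PBMC co-culture under SEB/TSST-1 stimulation, measured 24 h after dosing.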

[8] = read-out: CD40, CD40 (gene 958); experiment: BSK_SAg_CD40: BioMAP Diversity Plus: SAg Assay for CD40 Biomarker Activity (AID 2283088)
Procedure, shortened: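 Fluorescence ELISA read-out of CD40 from umbilical vein endothelium plus peripheral blood mononuclear cells, sampled 24 h after dosing. Values come from bidirectional curve fitting with DMSO as baseline.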

[9] = read-out: CD69, CD69 (gene 969); experiment: BSK_SAg_CD69: BioMAP Diversity Plus: SAg Assay for CD69 Biomarker Activity (AID 2283089);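 on AC50: cell surface CD69 protein quantified by ELISA with fluorescence detection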
Procedure, shortened: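 Primary human vascular co-culture (umbilical vein endothelium with peripheral blood mononuclear cells) exposed to test chemical for 24 h. CD69 levels quantified by fluorescence ELISA; DMSO served as negative control for bidirectional fitting.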

[10] = read-out: Monocyte Chemoattractant Protein-1 (MCP1), CCL2 (gene 6347); experiment: BSK_SAg_MCP1: BioMAP Diversity Plus: SAg Assay for Monocyte Chemoattractant Protein-1 (MCP1) Biomarker Activity (AID 2283090)
Procedure, shortened: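 MCP-1 levels in the endothelial–PBMC SAg co-culture were quantified by ELISA at 24 h post-dosing; both increases and decreases versus DMSO scored. Cytotoxicity monitored by SRB total protein in parallel cultures.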

Measured: AC50

Sequence of Tumor necrosis factor (Homo sapiens) (P01375 whole entry, looked up): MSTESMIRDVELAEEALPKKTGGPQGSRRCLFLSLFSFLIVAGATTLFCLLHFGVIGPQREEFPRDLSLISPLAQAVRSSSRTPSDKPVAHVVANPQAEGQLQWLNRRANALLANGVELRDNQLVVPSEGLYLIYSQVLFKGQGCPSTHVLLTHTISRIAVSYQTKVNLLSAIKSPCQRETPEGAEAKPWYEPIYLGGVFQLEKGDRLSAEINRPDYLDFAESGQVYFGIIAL

OC(c1ccc(Cl)cc1)(c1ccc(Cl)cc1)C(Cl)(Cl)Cl
active: [1] 30.6 µM | [2] 17.5 µM | [3] 29.5 µM | [4] 20 µM | [5] 30.8 µM | [6] 29.3 µM | [7] 29.7 µM | [8] 29.9 µM | [9] 30 µM | [10] 30.7 µM

COc1cc(OC)nc(NC(=O)NS(=O)(=O)c2ncccc2OCC(F)(F)F)n1
not listed: [3]
inactive: all other assays above

COCc1cnc(C2=NC(C)(C(C)C)C(=O)N2)c(C(=O)O)c1 (configuration not stated)
not listed: [3]
inactive: all other assays above

CC(C)N1C(=O)N(c2ccccc2)CSC1=NC(C)(C)C
active: [1] 30.5 µM | [2] 33.2 µM | [4] 32.6 µM | [5] 32.1 µM | [6] 31.6 µM | [7] 30.7 µM | [8] 33.4 µM | [9] 30.3 µM | [10] 34.5 µM

Clc1cccc(C(Cl)(Cl)Cl)n1
not listed: [3]
inactive: all other assays above

CC(C)NC(=O)N1CC(=O)N(c2cc(Cl)cc(Cl)c2)C1=O
not listed: [3]
inactive: all other assays above

CNC(=O)Oc1cccc2ccccc12
active: [2] 1.63 µM | [6] 9.39 µM
not listed: [3]
inactive: all other assays above

CCOc1nc(C(Cl)(Cl)Cl)ns1
not listed: [3]
inactive: all other assays above

Cc1c(COC(=O)[C@@H]2[C@H](/C=C(\Cl)C(F)(F)F)C2(C)C)cccc1-c1ccccc1
active: [2] 4.57 µM | [8] 16.5 µM | [9] 5.92 µM
not listed: [3]
inactive: all other assays above

CC1(C)CON(Cc2ccccc2Cl)C1=O
not listed: [3]
inactive: all other assays above

N#Cc1c(Cl)cccc1Cl
not listed: [3]
inactive: all other assays above

Cc1nc(N(C)C)nc(OC(=O)N(C)C)c1C
not listed: [3]
inactive: all other assays above

Cc1cc(C)nc(Nc2ccccc2)n1
active: [7] 20 µM
not listed: [3]
inactive: all other assays above

CCCCC(O)(Cn1cncn1)c1ccc(Cl)cc1Cl (configuration not stated)
active: [2] 3.81 µM
not listed: [3]
inactive: all other assays above

CCOc1cc(C(C)(C)C)ccc1C1COC(c2c(F)cccc2F)=N1 (configuration not stated)
active: [1] 33.4 µM | [2] 32.1 µM | [4] 36.8 µM | [5] 30.4 µM | [6] 31.4 µM | [7] 18.8 µM | [8] 15.8 µM | [9] 20.5 µM | [10] 28.5 µM

CCC(C)n1c(=O)[nH]c(C)c(Br)c1=O (configuration not stated)
active: [5] 10.5 µM
not listed: [3]
inactive: all other assays above

O=c1n(Cl)c(=O)n(Cl)c(=O)n1Cl
active: [4] 0.966 µM | [10] 11.6 µM
not listed: [3]
inactive: all other assays above

CCCCC(C#N)(Cn1cncn1)c1ccc(Cl)cc1 (configuration not stated)
active: [2] 12 µM
not listed: [3]
inactive: all other assays above

O=P(O)(O)CCCl
not listed: [3]
inactive: all other assays above
